Results filed as inconclusive are left out. Unmarked numbers belong to inactive results. The source made the active and inactive calls. The call rests on the fitted dose curve; in most records, active means well fitted activation curve with a large enough effect; inconclusive means small, poorly fitted or top-dose-only effect; inactive means no such curve, though single readings can be large or run the other way.
Target: Cellular tumor antigen p53 (Homo sapiens) (UniProt P04637)
Experiment: Primary qHTS for small molecule compounds that upregulate eGFP-tagged delta133p53alpha (in N-terminal) cells. (AID 2060322); further: nearly all actives have a fitted effect of over 75% in size;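 on activation: cells pre-induced with doxycycline then dosed without doxycycline; series mostly up to about 56 µM; 0% = DMSO vehicle and 100% = reference activator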
Settings: NCI-H358 eGFP-delta133p53alpha fluorescence, 24 h; activation: stronger effect = higher value
In short: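 NCI-H358 cells pre-induced 24 h with 10 ng/ml doxycycline for eGFP-delta133p53alpha, plated dox-free and exposed 24 h at 37C to titrated compounds. Fixed, Hoechst-stained; gated GFP peak intensity by laser scanning cytometry, normalized to DMSO (0%) and 57.5 uM 5-azacytidine (100%).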
Potency means the concentration at half of the fitted maximal effect.

Chain of Cellular tumor antigen p53 (Homo sapiens) (P04637 whole entry, looked up): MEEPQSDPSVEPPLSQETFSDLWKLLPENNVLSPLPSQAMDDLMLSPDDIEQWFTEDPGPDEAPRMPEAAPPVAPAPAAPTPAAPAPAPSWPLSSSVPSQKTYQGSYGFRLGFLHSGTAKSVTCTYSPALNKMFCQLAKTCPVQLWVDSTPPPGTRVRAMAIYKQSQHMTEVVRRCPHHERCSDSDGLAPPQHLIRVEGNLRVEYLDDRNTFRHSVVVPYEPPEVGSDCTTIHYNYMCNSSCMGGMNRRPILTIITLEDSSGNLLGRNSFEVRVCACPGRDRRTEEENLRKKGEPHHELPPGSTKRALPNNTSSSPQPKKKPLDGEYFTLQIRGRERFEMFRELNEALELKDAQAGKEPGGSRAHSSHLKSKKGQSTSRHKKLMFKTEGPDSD

Row | Compound | activation [%] | Potency
1 | O=C(CCCl)NCc1ccccc1 | -0.565 | –
2 | O=C(O)C1CCC1 | -6.69 | –
3 | CCOC(=O)C(=O)c1csc(NC=O)n1 | -16.4 | –
4 | COc1ccccc1N1CCN(CCCCNC(=O)c2ccc(-c3ccc(C(C)=O)cc3)cc2)CC1 | -10.9 | –
5 | O=C1OC(OC(=O)c2cccnc2Nc2cccc(C(F)(F)F)c2)c2ccccc21 (stereo not drawn) | -25.4 | –
6 | NS(=O)(=O)Cc1noc2ccccc12 | 10.9 | –
7 | CC(C)(C)C1CCC(CC2=C(O)c3ccccc3C(=O)C2=O)CC1 (stereo not drawn) | -11.9 | –
8 | CCc1cnn2c(NCc3ccc[n+]([O-])c3)cc(N3CCCC[C@@H]3CCO)nc12 | – | 68.5 nM (active)
9 | O=C(O)CCc1nc2ccccc2[nH]1 | 0.565 | –
10 | CCCC(O)C(CC)CO (stereo not drawn) | 6.21 | –
11 | CN(CC=CC#CC(C)(C)C)Cc1cccc2ccccc12 | 36.7 | –
12 | O=C1O[C@H](CO)[C@@H](O)[C@H](O)[C@H]1O | 6.69 | –
13 | COC(=O)CCCCC(CCSS/C(CCO)=C(\C)N(C=O)Cc1cnc(C)nc1N)SC(C)=O (stereo not drawn) | 10 | –

— PubChem BioAssay (NCATS)
